Laboratory results reported in PubChem BioAssay AID1508625 (Wald Lab, School of Medicine, Case Western Reserve …, 2021).

Experiment: enhancers of NK cell killing of ovarian tumor cells, primary screen, imaging, OVCAR3, primary NK cells, calcein-AM imaging (AID 1508625);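 note: compound given to NK cells 16 h before adding targets at 1.5 to 1 ratio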
Details: OVCAR3 lysis by primary NK cells, at 5 µM; z-score: measured here: robust Z-score, single-point normalisation

Compound | corrected activity, negative = more killing [%] | z-score
CCc1cc(=O)oc2c(C)c(OCC(=O)c3cccc(OC)c3)ccc12 | -4.48 | -1.67
CCOCCCNC(=O)c1ccc(N2CCCC2=O)cc1 | -4.67 | -1.26
COc1ccc(S(=O)(=O)N2CCN(C(=O)COc3ccc4ccccc4c3)CC2)cc1 | -2.15 | -0.961
Cc1ccc(-c2cc(C(=O)NN=Cc3cccnc3)[nH]n2)cc1 | -3.53 | -1.54
CC(C)OC(=O)CN1CCCN(S(=O)(=O)c2ccc(F)cc2)CC1 | -3.05 | -0.969
O=C(NC1CCCC1)c1c[nH]c2ccc(S(=O)(=O)Nc3cccc(C(F)(F)F)c3)cc2c1=O | -7.02 | -1.72
OC(CN1CCN(C2c3ccccc3-c3ccccc32)CC1)Cn1c2ccccc2c2ccccc21 (stereo not given) | -8.62 | -1.82
COc1ccc(Cl)cc1NC(=O)c1cnn2c(C(F)(F)F)cc(-c3ccc(C)cc3)nc12 | -0.972 | -0.309
Clc1cccc(N2CCN(Cc3cn4c(-c5cccc(Br)c5)nnc4s3)CC2)c1 | -6.72 | -1.91
CC(=O)OC1CC(C)N(C(=O)c2ccccc2)c2ccc(C)cc21 (stereo not given) | -5.57 | -1.73
CCOC(=O)c1c(-c2ccccc2)csc1NC(=O)CSc1nc2ccccc2o1 | 25.2 | 7.82
CCCOc1cccc(C(=O)Nc2ccc3nn(-c4ccc(OC)cc4)nc3c2)c1 | -3.41 | -1.21
Cc1ccc(NC(=O)CSc2nnc(N3C(=O)c4ccccc4C3=O)s2)c(C)c1 | -5.41 | -1.68
CCCc1cc(=O)oc2cc3oc4c(c3cc12)CCCC4 | -1.47 | -0.438
Cc1cc(C)c(C=Nc2ccc(-c3ccccc3[N+](=O)[O-])cc2)c(C)c1 | -4.49 | -1.91
